High-throughput results as filed in PubChem.
TRb SRC2 PPI – TRbeta-SRC2 interaction inhibition; TRbeta-SRC2 peptide binding, fluorescence polarization; receptor liganded with 1 µM T3; 0.065% of 280,000 active; Potency, µM (doses to about 106 µM), inactives show at the highest dose activity change, negative = inhibition, hits mostly inhibitors; AID 1469;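 also: plate controls were bound peptide for no effect and peptide without receptor for full effect; nearly all actives have a fitted effect of over 50% in size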
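Quantitative HTS by FP: 0.6 uM TRb LBD, 20 nM labeled SRC2 20-mer, 1 uM T3, 5% DMSO; 5 hr ambient incubation; % activity per concentration and potencies from concentration series.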
BLM helicase inh – blocks DNA unwinding by human BLM helicase | P54132 | recombinant BLM DNA unwinding, fluorescence dequenching | Potency, µM (top dose mostly 56.1 µM), inactives show top-dose activity change, negative = inhibition, actives largely listed as inhibitors | 0.2% of 350,000 active | AID 2528;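 also: plate controls were vehicle for no effect and no enzyme for full effect; nearly all actives have a fitted effect of over 35% in size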
TR SRC2 fluor cs – counter-screen for TRb-SRC2 inhibitors: fluorescence interference | Potency, µM (doses to about 106 µM), inactives show top-dose fluorescence change, negative = quenching | 0.29% of 280,000 active | TRb/SRC2 Texas Red total fluorescence interference; active = well fitted curve in either direction with a large enough effect; inconclusive = small, poorly fitted or top-dose-only effect
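Human TRb ligand-binding domain at 0.6 uM with 20 nM Texas Red SRC2 peptide in Tris buffer containing 1 uM T3 and 5% DMSO, incubated with compound 5 h at ambient temperature. Total fluorescence (555/632 nm) calculated as parallel + 2 × perpendicular.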
RECQ1 helicase – blocks DNA unwinding by human RECQ1. P46063. RECQ1 DNA unwinding, red fluorescence kinetic read. Potency, µM (doses to about 57.3 µM), without a hit: top-dose activity, negative = inhibition, most hits filed as inhibitors. 0.54% of 240,000 active. AID 2549;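 also: plate controls were vehicle for no effect and no enzyme for full effect; nearly all actives have a fitted effect of over 30% in size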
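50 nM RECQ1T1 preincubated 15 min with compound in Tris pH 8.0 buffer with MgCl2, DTT, Tween-20 and 2.5 ug/ml poly(dI-dC); started with 200 nM TAMRA/BHQ-2 forked duplex and 2 mM ATP. Unwinding read as fluorescence (525/598 nm), two reads 2 h apart.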
APE1 inh – APE1 (human) endonuclease inhibition | P27695 | recombinant APE1, TAMRA/BHQ-2 abasic DNA cleavage fluorescence | Potency, µM (doses to about 65.8 µM), for inactives: at the top dose activity change, negative = inhibition, hits mostly inhibitors | 0.35% of 350,000 active | AID 2517;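 also: plate controls were vehicle for no effect and reference inhibitor for full effect; nearly all actives have a fitted effect of over 55% in size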
Target sequence (P27695 whole entry, looked up): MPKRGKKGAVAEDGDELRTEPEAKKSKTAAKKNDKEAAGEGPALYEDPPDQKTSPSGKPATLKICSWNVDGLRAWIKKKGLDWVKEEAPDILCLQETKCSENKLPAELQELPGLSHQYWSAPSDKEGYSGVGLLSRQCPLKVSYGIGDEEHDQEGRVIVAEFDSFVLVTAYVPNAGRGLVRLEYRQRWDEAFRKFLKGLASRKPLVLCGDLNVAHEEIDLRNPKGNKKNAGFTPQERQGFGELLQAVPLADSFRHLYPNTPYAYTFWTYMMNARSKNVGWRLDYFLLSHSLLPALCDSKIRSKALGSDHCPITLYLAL
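Quantitative HTS: incision of a TAMRA/BHQ-2 double-stranded substrate bearing a tetrahydrofuran abasic site by 0.75 nM APE1 raises fluorescence. Substrate 50 nM final, added after 15 min compound preincubation at room temperature; progress as third-minus-first kinetic read difference.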
WRN inhibitor – inhibitors of human WRN helicase; Q14191; WRN helicase unwinding, fluorescent forked duplex, kinetic; Potency, µM (highest dose often 114 µM), for inactives: at the top dose activity change, negative = inhibition, hits mostly inhibitors; 0.46% of 360,000 active; AID 651768; also: nearly all actives have a fitted effect of over 55% in size
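WRN at 20 nM final was preincubated with compound for 15 min at room temperature; reaction started with 100 nM forked duplex oligonucleotide carrying fluorophore and quencher plus 2 mM ATP (final). Unwinding followed kinetically by red fluorescence (ex 525/em 598 nm).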
Numbers without * were called inactive; i = inactive; u = inconclusive; x = no result given; [ ] = remark or other dose. This is a sample that favours compounds with a hit; in the whole collection about 0.91% have one here. Unless noted, calls follow the shape of the dose curve; as a rule, active = well fitted curve in the direction sought with a large enough effect; inconclusive = small, poorly fitted or top-dose-only effect, or another doubt; inactive = no such curve, though single readings can be large; an effect the other way counts as inactive or inconclusive. Unless noted, % is scaled to controls: 0 for no effect and ±100 for the full control effect; potency is read from the fitted curve at half-maximal effect.

SMILES	TRb SRC2 PPI	BLM helicase inh	TR SRC2 fluor cs	RECQ1 helicase	APE1 inh	WRN inhibitor
COc1cccc(NC(=O)C2C3C=CC4(O3)C2C(=O)N(CCCN2CCCCC2)C4C(=O)NC2CCCCC2)c1 (stereo unspecified)	x	-1%	x	x	62%	-4%
O=C(Cn1cnc2ccccc2c1=O)NCCC(=O)Nc1ccccc1C(F)(F)F	x	0%	x	x	6%	5%
CCCCCSc1nc2sc3c(c2c(=O)n1-c1ccccc1)CCN(C(C)=O)C3	-28%[53 µM]	-2%	0.018µM*[quencher]	x	x	x
Cc1ccc(-c2cn3cccnc3n2)cc1NC(=O)c1ccc(Br)o1	-16%	-3%	2%	-13%	10%	-12%
O=C(Nc1ccc2c(c1)CCC2)c1cc(S(=O)(=O)N2CCN(c3ccccc3)CC2)ccc1Cl	21%	-7%	45µM*[fluorescent]	-18%	-1%	-16%
O=C(N/N=C/c1ccc(O)c(O)c1O)/C(=C/c1ccc([N+](=O)[O-])cc1)NC(=O)c1ccccc1	-3%	-15%	-6%	4%	1%	40µM*
O=C(N/N=C/c1ccc([N+](=O)[O-])s1)c1cccc(Br)c1	-15%	-17%	u	-10%	22µM*	-13%
COc1cc(Cl)c(NC(=O)c2cc(S(=O)(=O)N3CCCCC3)c[nH]2)c(OC)c1	-7%	-2%	20µM*[quencher]	x	x	x
CN=Cc1nc(-c2ccccc2)oc1O	-14%	5%	-8%	1%	-5%	6%
Cc1c2cc[n+](CCN3CCCCC3)cc2c(C)c2c1[nH]c1ccc(O)cc12	x	x	x	x	x	28µM*
Cc1ccc(C2=NOC(=O)/C2=C\C=C\c2ccccc2)cc1	0%	-21%	-2%	3%	-8%	35µM*
O=C(CN1C(=O)/C(=C/c2ccco2)SC1=S)Nc1ccc(C(=O)O)c(O)c1	x	43%	x	x	u	35µM*
Cc1ccc(/C=[N+](\[O-])c2ccc(N(C)C)cc2)c2nsnc12	35µM*	-9%	40µM*[fluorescent]	-12%	-4%	-5%[11.6 µM]
CCN(CC)C(=O)c1[nH]cnc1C(=O)N[C@@H](Cc1ccccc1)C(=O)OC(C)(C)C	x	-1%	x	x	48%	1%
Clc1ccc(Nc2nc(N3CCOCC3)nc(N3CCOCC3)n2)cc1Cl	x	0%	x	x	-21%	3%
O=C(Cn1c(=O)n(-c2ccc(F)cc2)c(=O)c2sc3ccccc3c21)NC1CCCCC1	-3%	-4%	0%	x	x	x
O=C(N=Nc1c(O)[nH]c2ccc([N+](=O)[O-])cc12)c1cc(-c2ccccc2Cl)nc2ccccc12	-4%	4µM*	-3%	3%	5%	-20%[11.6 µM]
Cc1cc(-c2ccc(N=Nc3cc(S(=O)(=O)O)c4ccccc4c3N)c(C)c2)ccc1N=Nc1cc(S(=O)(=O)O)c2ccccc2c1N	u	x	u	13µM*	25µM*	x
Cc1nn(Cc2ccccc2)c(Cl)c1C(=O)NCc1ccc(C)n1C	7%	-6%	1%	-1%	-2%	9%
CNc1c(NC(=O)COc2ccc(Cl)cc2)c(=O)oc2ccccc12	x	-1%	x	x	64%	6%
Cc1ccc(-c2cccc(CN3CCN(C4CCN(C(C)C)CC4)C(CCO)C3)c2)o1 (stereo unspecified)	0%	-3%	-2%	i	26%	3%
c1coc(-c2nnc(-c3ccco3)nn2)c1	x	-21%	x	x	u	20µM*
CCn1c(CSc2nnc(-c3cccnc3)n2-c2ccccc2C)nc2cc(C(=O)O)ccc21	11µM*	-16%	40µM*[fluorescent]	32µM*	u	x
CCOC(=O)CC1COCCN1C(=O)c1ccc2oc(Cc3ccccc3)nc2c1 (stereo unspecified)	x	-3%	x	x	5%	-4%
CCN1C(=O)[C@H]2[C@H]3[C@H](O)[C@H](O)C/C(=N/OCC(C)C)[C@H]3CC[C@@H]2C1=O	1%[11.2 µM]	6%[12.4 µM]	2%[11.2 µM]	-2%[11.5 µM]	5%[12.4 µM]	x
SMILES	TRb SRC2 PPI	BLM helicase inh	TR SRC2 fluor cs	RECQ1 helicase	APE1 inh	WRN inhibitor
O=C1NC(=O)/C(=C/c2ccc(-c3cccc([N+](=O)[O-])c3)o2)S1	x	u	x	x	13µM*	32µM*
COc1ccc(-c2csc(NC(=S)NC(=O)c3cccs3)n2)cc1Br	-7%	-11%	-5%	1%	4%	-36%
CCc1ccc(S(=O)(=O)c2cn(C)c3cc(N4CCCCC4C)c(F)cc3c2=O)cc1 (stereo unspecified)	-24%	-2%	112µM*[quencher]	x	x	x
Clc1ccccc1-c1nnc2sc(-c3ccco3)nn12	1%	2%	-1%	-5%	5%	-8%
Brc1ccc2c(c1)OCCOCCOc1cc(Br)ccc1OCCOCCOCCO2	4%	16µM*	-2%	-10%	0%	-9%
CN=C1S/C(=C\c2ccc(O)c(OC)c2)C(=O)N1C	x	x	x	x	x	-28%
COc1ccc(/C=C2\C(=O)NC(=S)N2C(=O)c2ccc(F)cc2)cc1	0%	u	u	u	u	u
Cn1nnnc1SCCNCc1ccccc1OCc1ccccc1F	-4%	1%	10µM*[quencher]	x	x	x
CC[C@@H](C)[C@@H](N)C1=N[C@H](C(=O)N[C@@H](CC(C)C)C(=O)N[C@@H](CCC(=O)O)C(=O)N[C@@H](C(=O)N[C@@H]2CCCCNC(=O)[C@@H](CC(N)=O)NC(=O)[C@@H](CC(=O)O)NC(=O)[C@@H](Cc3cnc[nH]3)NC(=O)[C@@H](Cc3ccccc3)NC(=O)[C@@H]([C@H](C)CC)NC(=O)[C@@H](CCCN)NC2=O)[C@@H](C)CC)CS1	x	x	x	x	-5%	x
CCOC(=O)c1c(NC(=O)Cc2coc3cc(C)cc(C)c23)sc2c1CCC2	u	1%	0.025µM*[quencher]	x	x	x
O=C1NC(=S)SC1=Cc1ccccc1Cl	x	x	x	x	x	-34%
Cc1csc(-c2nc3ccccc3n2C(C(=O)NC(C)(C)C)c2cc3ccccc3o2)c1 (stereo unspecified)	x	x	x	x	x	-10%
CCN(CC)c1ccc(C=C2C(=O)OC(c3ccccc3)OC2=O)cc1 (stereo unspecified)	0%	-3%	-1%	13%	12%	50µM*
CCC(C)NC(=O)c1ccc(-n2c(-c3ccccc3)cc3c2CCCC3)cc1 (stereo unspecified)	-13%	-8%	1.8µM*[quencher]	x	x	x
CCOC(=O)N(C)c1c(CC)nc2c(OCCOc3ccccc3)cccn12	x	x	x	x	x	-7%[57.1 µM]
C#CCOCCOCCOCCNc1nc(N2CCN(C(=O)CCCCCCCCCCNC(=O)Cn3cc(CCCCCN)nn3)CC2)nc(N2CCN(C(=O)CCCCCCCCCCNC(=O)Cn3cc(C[C@@H](C)O)nn3)CC2)n1	x	x	x	x	u	25µM*
O=C(Nc1nnc(S(=O)(=O)N2CCCC2)s1)c1ccccc1Br	-13%	-2%	0.05µM*[quencher]	x	0%	-5%
